Inhibition data for 22 molecules are collected here from PubChem BioAssay.

Unmarked numbers belong to inactive results. No rule for the calls is given here.

A word on the inhibition: it is the change of the read-out against control, counted positive when it falls.

Chain of Pantothenate synthetase (Mycobacterium tuberculosis (strain ATCC 25618 / H37Rv)) (P9WIL5 whole entry, looked up): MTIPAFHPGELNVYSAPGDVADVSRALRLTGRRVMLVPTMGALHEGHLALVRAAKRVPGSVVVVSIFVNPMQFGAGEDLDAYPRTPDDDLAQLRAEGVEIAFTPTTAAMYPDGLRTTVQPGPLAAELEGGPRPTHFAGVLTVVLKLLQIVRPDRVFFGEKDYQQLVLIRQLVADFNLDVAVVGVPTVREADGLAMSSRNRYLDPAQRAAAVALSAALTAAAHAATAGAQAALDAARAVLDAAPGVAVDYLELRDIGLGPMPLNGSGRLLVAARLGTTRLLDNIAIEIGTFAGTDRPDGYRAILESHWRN

This experiment addresses Pantothenate synthetase (Mycobacterium tuberculosis (strain ATCC 25618 / H37Rv)) (UniProt P9WIL5). The experiment is described as follows: Recombinant Mtb pantothenate synthetase (PanC) inhibitors, coupled enzyme, confirmatory (AID 375).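 Also: 0% = full reaction with vehicle and 100% = no enzyme background.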 To be noted: coupled enzyme assay; at 10 µM, active compounds read high.
Regarding `O=C(Nc1ccc2nn(-c3ccccc3)nc2c1)c1ccc(Br)o1`, the inhibition was 0%.

Consider `Nc1nc(-c2ccccc2)cc(C(F)(F)F)n1`, for which the inhibition is 5%.

`Cc1cc2cc(CCNC(=O)CC(C)C)c(=O)[nH]c2cc1C`: the inhibition is 9%.

As for `CCN(CCCc1ccccc1)CCCc1ccccc1`, the inhibition is 0%.

On to `COC(=O)C1(C#N)C(c2ccccc2)C1(C(=O)OC)C(=O)OC` (configuration not stated), for which the inhibition was 0%.

On to `Fc1ccc(NCc2nnc(SCc3nnc(-c4ccccc4)o3)n2CC2CCCO2)cc1` (configuration not stated), for which the inhibition is 0%.

As for `Cc1cc(=O)n(CC(C)C)c(O)c1C#N`, the inhibition was 0%.

For `O=C(NCCN1C(=O)C2C3C=CC(C3)C2C1=O)N1CCOCC1` (configuration not stated), the inhibition is 0%.

In the case of `CC(=O)Nc1ccc(N=Cc2ccc[nH]2)cc1`, the inhibition was 0%.

Take `CCCCCc1c(C)nc(SCC(=O)O)[nH]c1=O`: the inhibition was 0%.

For `CCOC(=O)N1CCN(c2cc(=O)n(-c3ccccc3Cl)c(=O)[nH]2)CC1`, the inhibition was 0%.

Consider `O=C1CSC(c2cccc(F)c2)N1c1ccccc1F` (configuration not stated), for which the inhibition is 2%.

Regarding `O=C(CN1CCN(c2cccc(Cl)c2)CC1)N1CCCC1`, the inhibition was 4%.

For the molecule `CC1CCc2c(sc3c2C2=NS(=O)(=O)CCN2C=N3)C1` (configuration not stated), the inhibition is 2%.

For `c1ccc(Cn2nnnc2C(c2ccccn2)N2CCOCC2)cc1` (configuration not stated), the inhibition is 0%.

As for `CSc1nc2ccc(S(=O)(=O)N3CCOCC3)cc2s1`, the inhibition was 4%.

Consider `Cc1ccc2c(c1)c1c(n2CC(O)Cn2c(C)nc3ccccc32)/C(=N\O)CCC1` (configuration not stated), for which the inhibition is 5%.

As to `C/C=C/Cn1c(Br)nc2c1c(=O)[nH]c(=O)n2C`, the inhibition was 0%.

Consider `CCc1ccc(NS(=O)(=O)c2cccs2)cc1`, for which the inhibition is 0%.

Regarding `COC(=O)c1c(-c2ccc(F)cc2)noc1N`, the inhibition is 2%.

Take `COCCCNCC(=O)Nc1ccc(OC(F)(F)F)cc1`: the inhibition is 3%.

`C[C@]12CCC(=O)C=C1CC[C@@H]1[C@@H]2CC[C@@]2(C)[C@H]1CC[C@]2(O)C(=O)CO`: the inhibition was 0%.
